Laboratory results taken from PubChem BioAssay (NCI).
Values joined by “and” are separate entries in the source; they are usually repeats but may differ in a detail not shown here. Equal values may be shown once. The panel holds about 79,000 compounds, 15% with a hit somewhere; the sample as a whole holds those more often. The source holds several records for some structures; these can differ, active in one and inactive in another. Active and inactive are the calls of the source. No stated cut-off is given here; in the data, active means growth inhibition above about 70%; inactive means the rest.

Key:
[1] = NCI Yeast Anticancer Drug Screen. Data for the rad50 strain (AID 155);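 further: 0% = growth of vehicle-only cultures of the same strain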; details: S. cerevisiae rad50 strain growth inhibition, stronger effect = higher value
How it was run: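 A DNA repair-deficient yeast mutant serves as the test organism; compound-induced growth inhibition is calculated against vehicle-treated cells.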

[2] = NCI Yeast Anticancer Drug Screen. Data for the mec2-1 strain (AID 157); details: S. cerevisiae mec2-1 strain, stronger effect = higher value
How it was run: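 Growth inhibition is read against vehicle-treated controls after compound exposure of the mec2-1 yeast strain, which is defective in DNA damage repair or cell cycle control.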

[3] = NCI Yeast Anticancer Drug Screen. Data for the sgs1 mgt1 strain (AID 161);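 further: 0% = growth of cultures given vehicle only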; details: S. cerevisiae sgs1 mgt1 strain, stronger effect = higher value
How it was run: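 Yeast cells carrying a defined DNA-repair defect were exposed to test compounds. Growth inhibition was measured relative to vehicle-treated controls.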

[4] = NCI Yeast Anticancer Drug Screen. Data for the cln2 rad14 strain (AID 165);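 further: 0% = growth equal to vehicle treated cultures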; details: S. cerevisiae cln2 rad14 strain, stronger effect = higher value
How it was run: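 Growth inhibition, relative to vehicle-treated controls, is the read-out. The test organism is a yeast strain with defined genetic alterations, cln2 rad14.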

[5] = NCI Yeast Anticancer Drug Screen. Data for the bub3 strain (AID 167); details: S. cerevisiae bub3 mutant strain, stronger effect = higher value
How it was run: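 Inhibition values come from growth of compound-treated mutant yeast normalised to vehicle-treated controls.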

[6] = NCI Yeast Anticancer Drug Screen. Data for the mlh1 rad18 strain (AID 175); details: S. cerevisiae mlh1 rad18 strain growth inhibition, stronger effect = higher value
How it was run: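 Cells of a genetically altered yeast strain, deficient in DNA damage repair, were treated with compound. Their growth was then compared with that of vehicle-treated cultures to give inhibition.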

[7] = at 5.0 µM (retest, dose inferred, filed as 0.5)
[8] = at 50.0 µM (retest, dose inferred, filed as 5.0)

Structure (SMILES) | growth inhibition [1, 7] | growth inhibition [1, 8] | growth inhibition ([1]; at 50.0 µM) | growth inhibition [2, 7] | growth inhibition [2, 8] | growth inhibition ([2]; at 50.0 µM) | growth inhibition [3, 7] | growth inhibition [3, 8] | growth inhibition ([3]; at 50.0 µM) | growth inhibition [4, 7] | growth inhibition [4, 8] | growth inhibition ([4]; at 50.0 µM) | growth inhibition [5, 7] | growth inhibition [5, 8] | growth inhibition ([5]; at 50.0 µM) | growth inhibition [6, 7] | growth inhibition [6, 8] | growth inhibition ([6]; at 50.0 µM)
O/N=C/c1ccc2c(c1)OCO2 | 91% (active) | 99% (active) | -1.6% (inactive) | 100% (active) | 100% (active) | -1.95% (inactive) | 46% (inactive) | 100% (active) | 38.3% (inactive) | 35% (inactive) | 99% (active) | -34.2% (inactive) | 98% (active) | 99% (active) | 4.25% (inactive) | 99% (active) | 99% (active) | -14.1% (inactive)
C=C(C)C1(CCCC)C(=O)NC(=S)NC1=O | 0% (inactive) | 60% (inactive) | 29.9% (inactive) | -18% (inactive) | 49% (inactive) | 11.8% (inactive) | -14% (inactive) | 61% (inactive) | 34.8% (inactive) | -18% (inactive) | 51% (inactive) | -28.1% (inactive) | -7% (inactive) | 45% (inactive) | 39% (inactive) | -2% (inactive) | 85% (active) | 40% (inactive)
CCCCCCCC1(c2ccc(N)cc2)CCC(=O)NC1=O (stereo unspecified) | 31% (inactive) | 36% (inactive) | 73% (active) | 0% (inactive) | 61% (inactive) | 27.9% (inactive) | 8% (inactive) | 96% (active) | 54.2% (inactive) | -8% (inactive) | 26% (inactive) | 33.8% (inactive) | 0% (inactive) | 21% (inactive) | 56% (inactive) | -2% (inactive) | 35% (inactive) | 37.1% (inactive)
S=P(Nc1ccccc1)(Nc1ccccc1)Oc1ccccc1 | 2% (inactive) | 98% (active) | 99% (active) | -4% (inactive) | 98% (active) | 99% (active) | -4% (inactive) | 98% (active) | 99.2% (active) | -4% (inactive) | 97% (active) | 98.7% (active) | 9% (inactive) | 97% (active) | 98.7% (active) | 7% (inactive) | 97% (active) | 97.5% (active)
Cc1ccccc1C[As](C)(=O)O | -157% (inactive) | -140% (inactive) | 9.95% (inactive) | -50% (inactive) | -47% (inactive) | 2.45% (inactive) | -64% (inactive) | -58% (inactive) | 0.1% (inactive) | -62% (inactive) | -58% (inactive) | 14.8% (inactive) | -76% (inactive) | -76% (inactive) | 0.25% (inactive) | -147% (inactive) | -104% (inactive) | 0.35% (inactive)
CC(C)COP(=O)(O)OCC(C)C.[Al] | -2% (inactive) | -11% (inactive) | 3.45% (inactive) | -4% (inactive) | -9% (inactive) | 16.6% (inactive) | -5% (inactive) | -4% (inactive) | 3.05% (inactive) | -1% (inactive) | 3% (inactive) | -12.1% (inactive) | 1% (inactive) | 31% (inactive) | -0.75% (inactive) | -2% (inactive) | -10% (inactive) | 18.2% (inactive)
CCC[CH2][Sn][Cl] | 99% (active) | 98% (active) | 98.2% (active) | 100% (active) | 98% (active) | 98.7% (active) | 99% (active) | 99% (active) | 98.8% (active) | 99% (active) | 98% (active) | 97.7% (active) | 99% (active) | 97% (active) | 98.1% (active) | 99% (active) | 98% (active) | 97.4% (active)
CC(=O)C(CN(C(C)C)C(C)C)C(c1ccccc1)c1c(O)c2ccccc2oc1=O (stereo unspecified) | 17% (inactive) | 17% (inactive) | 72% (active) | 11% (inactive) | 11% (inactive) | 47.4% (inactive) | 8% (inactive) | 8% (inactive) | 58.7% (inactive) | -3% (inactive) | -3% (inactive) | 58% (inactive) | 13% (inactive) | 13% (inactive) | 70.3% (active) | 12% (inactive) | 12% (inactive) | 70.1% (active)
C=Cc1ccccc1 (tested in a mixture with another compound) | -1% (inactive) | 2% (inactive) | 16.1% (inactive) and 1.1% (inactive) and -7.7% (inactive) | -6% (inactive) | 0% (inactive) | -1.35% (inactive) and 6.9% (inactive) and -3.75% (inactive) | -2% (inactive) | -1% (inactive) | -11.2% (inactive) and -6.85% (inactive) and -12.4% (inactive) | -3% (inactive) | 3% (inactive) | 1.25% (inactive) and -3.6% (inactive) and 2.15% (inactive) | -5% (inactive) | -4% (inactive) | 23.4% (inactive) and 14.5% (inactive) and 6.1% (inactive) | -1% (inactive) | 1% (inactive) | 12.4% (inactive) and 31.1% (inactive) and -6.6% (inactive)
CC(=O)[O][Hg][c]1cc2c(cc1O)Cc1cc([N+](=O)[O-])ccc1-2 | 95% (active) | 98% (active) | 93.5% (active) | 99% (active) | 99% (active) | 98% (active) | 99% (active) | 99% (active) | 86.2% (active) | 76% (active) | 98% (active) | 94.1% (active) | 99% (active) | 98% (active) | 97.6% (active) | 99% (active) | 99% (active) | 96.5% (active)
O=S(=O)(O)O.[Pt].c1ccc([PH+](c2ccccc2)c2ccccc2)cc1.c1ccc([PH+](c2ccccc2)c2ccccc2)cc1.c1ccc([PH+](c2ccccc2)c2ccccc2)cc1 | 23% (inactive) | 95% (active) | 93.8% (active) | 13% (inactive) | 94% (active) | 98.1% (active) | 9% (inactive) | 94% (active) | 94.3% (active) | 8% (inactive) | 97% (active) | 97.8% (active) | -7% (inactive) | 92% (active) | 96.7% (active) | 39% (inactive) | 95% (active) | 95.2% (active)
Oc1c(Cl)c(Cl)c(Cl)c(Cl)c1Cl.[Cu+2] | 23% (inactive) | 98% (active) | 88.5% (active) | 18% (inactive) | 99% (active) | 89.8% (active) | 31% (inactive) | 98% (active) | 81% (active) | 8% (inactive) | 99% (active) | 92.8% (active) | 11% (inactive) | 97% (active) | 89.5% (active) | 15% (inactive) | 96% (active) | 88.6% (active)
CCCCCOC(=O)CCl | 8% (inactive) | 69% (inactive) | 54.7% (inactive) | 1% (inactive) | 16% (inactive) | 1.75% (inactive) | 4% (inactive) | 40% (inactive) | 32.2% (inactive) | 1% (inactive) | 8% (inactive) | 16.5% (inactive) | 0% (inactive) | -5% (inactive) | -27.6% (inactive) | 11% (inactive) | 32% (inactive) | 19.4% (inactive)
C[CH2][Hg][Cl] | 99% (active) and 48% (inactive) | 99% (active) | 93.1% (active) | 100% (active) and 46% (inactive) | 100% (active) and 93% (active) | 95% (active) | 100% (active) | 100% (active) and 99% (active) | 94.5% (active) | 99% (active) and 86% (active) | 99% (active) | 93.3% (active) | 100% (active) | 99% (active) | 93.7% (active) | 99% (active) and 35% (inactive) | 99% (active) | 93.2% (active)
NC(C(=O)O)c1ccccc1Cl (stereo unspecified) | -161% (inactive) | -142% (inactive) | 21% (inactive) | -51% (inactive) | -48% (inactive) | 1.65% (inactive) | -64% (inactive) | -57% (inactive) | -2.5% (inactive) | -61% (inactive) | -56% (inactive) | 73.1% (active) | -68% (inactive) | -69% (inactive) | -3.55% (inactive) | -147% (inactive) | -106% (inactive) | 13.9% (inactive)
CC(C)(c1ccccc1)c1ccc(O)cc1 | -5% (inactive) | 58% (inactive) | 98% (active) | -38% (inactive) | 88% (active) | 99% (active) | -7% (inactive) | 46% (inactive) | 99.7% (active) | -9% (inactive) | 71% (active) | 98.8% (active) | -23% (inactive) | 97% (active) | 99.5% (active) | -8% (inactive) | 97% (active) | 99.5% (active)
COC12[C@@H]3N[C@@H]3CN1C1=C(C(=O)C(NCCSSCCNC3=C(C)C(=O)C4=C(C3=O)C(COC(N)=O)[C@]3(OC)C5N[C@@H]5CN43)=C(C)C1=O)[C@@H]2COC(N)=O (stereo partly specified) | 35% (inactive) | 73% (active) | 63.1% (inactive) | 18% (inactive) | 82% (active) | 49% (inactive) | 41% (inactive) | 74% (active) | 3.55% (inactive) | 19% (inactive) | 53% (inactive) | 39.4% (inactive) | 17% (inactive) | 52% (inactive) | -8.85% (inactive) | 54% (inactive) | 93% (active) | 79% (active)
